Compound activity: PubChem BioAssay, several laboratories
hgDAF-12 ag – hgDAF-12 agonism, primary luciferase screen; HEK293 GAL4-hgDAF12 UAS-luciferase reporter, agonist luminescence; normalized to butyrate control; activation, % at 6.8 µM; hit rate 1.8% among 370,000; AID 687014;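 active means activation above a cutoff set at the mean of all screened compounds plus 3 SD, cut at about 10% in these data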;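 further: 0% = DMSO wells and 100% = sodium butyrate wells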
DAX1 inh-1 – blocks DAX1 repression of SF-1 activated StAR promoter | inhibition, % at 6.8 µM | HEK293T StAR-luciferase reporter, SF-1/DAX-1 repression relief | hit rate 1.1% among 370,000;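 active means inhibition above the mean over all tested compounds plus 3 SD, cut at about 3.6% in these data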;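 further: 0% = DAX-1 cells with DMSO and 100% = cells lacking DAX-1 with DMSO; higher inhibition means more luminescence from relief of DAX-1 repression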
NR1D1 modulator – modulates human Rev-erb alpha binding to DNA; P20393; Rev-erbα–FITC-DNA binding, fluorescence polarization, 90 min; activity, % at 10 µM; hit rate 0.79% among 370,000;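 active means activity above about 14%, limit read from the data; passing the limit was not always enough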;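 further: 0% = DMSO wells with 35 nM protein and 100% = DMSO wells with 750 nM protein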
Target sequence (P20393 whole entry, looked up): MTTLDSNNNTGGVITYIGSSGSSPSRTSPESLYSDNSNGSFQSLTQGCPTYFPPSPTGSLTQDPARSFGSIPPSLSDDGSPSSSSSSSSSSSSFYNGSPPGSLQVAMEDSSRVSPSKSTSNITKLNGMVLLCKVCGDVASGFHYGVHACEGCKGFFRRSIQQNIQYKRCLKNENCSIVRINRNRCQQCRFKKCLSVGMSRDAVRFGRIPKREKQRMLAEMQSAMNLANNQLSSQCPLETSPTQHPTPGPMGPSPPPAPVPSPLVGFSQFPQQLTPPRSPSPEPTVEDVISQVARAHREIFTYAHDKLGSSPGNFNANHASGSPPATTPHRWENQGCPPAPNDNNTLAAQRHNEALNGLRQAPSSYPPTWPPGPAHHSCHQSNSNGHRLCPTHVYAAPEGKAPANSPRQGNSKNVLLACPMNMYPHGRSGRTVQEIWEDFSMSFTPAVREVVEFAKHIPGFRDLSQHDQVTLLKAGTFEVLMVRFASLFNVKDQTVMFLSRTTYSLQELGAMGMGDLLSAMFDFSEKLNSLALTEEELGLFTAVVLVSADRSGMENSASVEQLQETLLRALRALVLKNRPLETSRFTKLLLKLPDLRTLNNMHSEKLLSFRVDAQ
ssDAF-12 act – S. stercoralis DAF-12 activation, primary screen. AID 652126. HEK293 ssDAF-12/GRIP1 lit1-tk-luc reporter, luminescence; % of 3 µM dafachronic acid response. hit rate 1% among 370,000. activation, % at 6.8 µM;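 active means activation above the mean over all tested compounds plus 3 SD, cut at about 0.9% in these data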;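 further: 0% = DMSO-only wells and 100% = 3 µM delta7-dafachronic acid wells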
hcDAF-12 act – activators of H. contortus DAF-12 nuclear receptor; activation, % at 6.8 µM; hit rate 1.4% among 370,000; HEK293 hcDAF-12 lit1-tk-luc reporter, luminescence; 0% DMSO, 100% Δ7-dafachronic acid;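 active means activation above the mean of all tested compounds plus 3 SD, cut at about 5.5% in these data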;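 further: 100% = response to 3 µM Δ7-dafachronic acid high control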
DAX1 inh-2 – NR0B1 (DAX1) inhibition. inhibition, % at 6.75 µM. HEK293 Gal4-DAX1 luciferase reporter, luminescence. hit rate 0.99% among 340,000. P51843;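 active means inhibition above the mean over all tested compounds plus 3 SD, cut at about 4.2% in these data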;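 further: 0% = DAX1-transfected cells with DMSO and 100% = empty-vector control cells with DMSO; inhibition shows as a rise in luminescence from relieved DAX1 repression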
LXRb hcDAF ctr – LXR-beta agonism as hcDAF-12 counter-screen; activation, % at 6.8 µM; HEK293 Gal4-LXR tk-luc reporter, luminescence, 24 h; normalized: DMSO 0%, positive control 100%; shares compounds with hcDAF-12 act; 3,400 tested, under 10 active;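 active means mean percent activation of the reporter above a cutoff set as the average over tested compounds plus their standard deviation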
hcDAF12 ag – hcDAF-12 agonism, confirmation assay; HEK293 hcDAF-12 lit1-tk-luc reporter, luminescence; % of Δ7-dafachronic acid response; activation, % at 6.8 µM; hit rate 61% among 3,400; shares compounds with hcDAF-12 act;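 active means mean activation across triplicate tests above the threshold derived from the earlier primary screen, cut at about 5.5% in these data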;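 further: 0% = DMSO only wells and 100% = 3 µM Δ7-dafachronic acid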
* marks the source's active call; other numbers are inactive results; nt = not tested or not shown. Most compounds without a hit are left out; they make up all but 4.8% or so of the library.

SMILES	hgDAF-12 ag	DAX1 inh-1	NR1D1 modulator	ssDAF-12 act	hcDAF-12 act	DAX1 inh-2	LXRb hcDAF ctr	hcDAF12 ag
Nc1nc(-c2ccccc2)ns1	4	2	11	1	6.9*	1	0	6.1*
CCOc1ccc(-n2c(SCC(=O)Nc3ccc(S(=O)(=O)Nc4nccs4)cc3)nnc2-c2ccc(C(C)(C)C)cc2)cc1	3	0	0	-1	1	nt	nt	nt
Nc1cc2c3c(cccc3c1)C(=O)N(CCN1CCCC1)C2=O	-6	-1	-16	1.8*	16*	-1	0	12*
O=C(NC(=S)Nc1cc([N+](=O)[O-])ccc1Cl)c1ccccc1	5	1	6	0	6.6*	1	0	6.0*
Cc1ccc2nc(-c3ccccn3)[nH]c2c1	10	2	-5	1	8.7*	-2	1	5
Cc1ccc(NC(=O)OCCCN2C(=O)CCC23CCC(C)CC3)cc1C (stereo not given)	-3	-1	1	-1	1	nt	nt	nt
Cc1ccc(C(=O)O/N=C(\N)c2ccccn2)cc1	-8	-1	3	-2	-2	-3	nt	nt
Cc1ccc(SC2=C(Sc3ccc(C)cc3)C(=O)c3ccccc3C2=O)cc1	6	2	9	1	9.7*	3	0	2
CCCCCc1c(C)nc(SCC(=O)O)[nH]c1=O	0	1	-5	-1	-1	1	nt	nt
Cc1occc1C(=O)N=Nc1c(O)n(C)c2ccccc12	17*	3	2	1.0*	15*	1	2	15*
Cc1ccccc1NC(=O)C(=O)Nc1ccccc1C	9	1	3	0	8.3*	2	1	5
NC(=O)c1ccccc1N/C=C/C(=O)c1ccc(Cl)cc1	10	3	4	1	6.7*	-1	1	5
CCN(CC)CCCN=Cc1c(-c2ccccc2)[nH]n(-c2nc3ccccc3s2)c1=O	1	1	2	-1	4	0	nt	nt
COc1ccc(C(=O)CC(=O)c2ccccc2O)cc1OC	1	0	6	-1	0	2	nt	nt
Cc1ccc(NC(=O)c2sc(N)nc2C)cc1	11*	1	0	0	6.9*	1	1	5
O=C(CN1CCCCCC1)N/N=C/c1ccc2ccccc2c1	4	1	8	0	8.1*	1	0	2
Nc1nc2c(ncn2[C@@H]2O[C@H](C(=O)N[C@H](Cc3ccccc3)C(=O)NCc3ccc4c(c3)OCO4)[C@@H](O)[C@H]2O)c(=O)[nH]1	-5	1	2	0	-1	nt	nt	nt
Nc1nc(N)c2c(ccc3c2ccn3Cc2cccc([N+](=O)[O-])c2)n1	-13	-5	0	-3	-1	nt	nt	nt
COC(=O)C[C@H]1CC[C@@H]2[C@H](COc3ccc(NC(=O)NCc4ccccc4)cc3C(=O)N2C)O1	1	-1	9	-1	0	nt	nt	nt
O=C(Nc1ccccc1N1CCCCC1)c1ncoc1-c1cccc(F)c1	1	1	3	-1	7.0*	1	0	2
CCN=C1NC(c2ccc(Cl)cc2)C(C(=O)OC)=C(C)N1Cc1cccc(C(F)(F)F)c1 (stereo not given)	0	0	7	-1	2	nt	nt	nt
C[C@@H]1CN([C@H](C)CO)C(=O)c2cc(NS(=O)(=O)c3ccccc3)ccc2O[C@@H](C)CCCCO[C@@H]1CN(C)Cc1ccc(Cl)c(Cl)c1	-2	0	-5	-1	6.7*	nt	0	1
C[C@H]1[C@@H](NCC2CCCCC2)CC[C@@]23CCCN2C(=O)CCC[C@@H]13	2	nt	-2	-2	2	nt	nt	nt
COC(=O)[C@]12C[C@H](CC(=O)NCc3cccs3)C(=O)N(CCC3=CCCCC3)C1=C[C@H](COCc1ccccc1)O[C@@H]2C	2	0	-1	-1	0	nt	nt	nt
COc1ccc(Cl)cc1C1=NOC2(CCC2)C(=O)N1Cc1ccc(NC(C)=O)cc1	2	-2	3	-1	9.4*	nt	0	0
